Results reported in PubChem BioAssay (NCATS).
Results filed as inconclusive are left out. Activity calls are given as the source filed them. Calls come from the whole dose curve; as a rule, active = well fitted inhibition curve with a large enough effect; inconclusive = small, poorly fitted or top-dose-only effect; inactive = flat fitted curve, though single readings scatter.

Tests used:
CRL-7250 = normal cell line; test: Cytotoxic Profiling of Annotated Libraries Using Quantitative High-Throughput Screening (AID 1296008); details: Five cell lines viability, CellTiter-Glo ATP luminescence, 48-72 h; max response: stronger effect = lower value; for max response: % is set by controls: 0 for no effect and ±100 for the full control effect
Outline: (§1)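 Cytotoxicity was measured as CellTiter-Glo ATP luminescence, read after 10 min at room temperature. Compound treatment of the cells lasted 48 or 72 hr at 37 degrees Celsius in a qHTS format.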

HEK293 = test: as above; details: Five cell lines viability, CellTiter-Glo ATP luminescence, 48-72 h; max response: stronger effect = lower value
Outline: as §1

HaCat [1] = test: as above; details: Five cell lines viability, CellTiter-Glo ATP luminescence, 48-72 h; max response: stronger effect = lower value
Outline: as §1

NIH3T3 = test: as above; details: Five cell lines viability, CellTiter-Glo ATP luminescence, 48-72 h; max response: stronger effect = lower value
Outline: as §1

HACAT [2] = test: qHTS assay to identify novel small-molecules to repurpose for Merkel cell carcinoma treatment (AID 1296009); details: MCC and control cell lines, CellTiter-Glo viability, 72 h; at 44.8 µM (top of the series) unless noted
Outline: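 Cell viability, measured as CellTiter-Glo luminescence, was normalized between DMSO and no-cell wells. The cells had been exposed to 8- or 11-point compound dilutions for 72 hr at 37 degree celsius.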

Measured: max response
Note: nearly all actives have a fitted effect of over 60% in size.

O=C(O)[C@@H](O)[C@H](O)[C@H](O)[C@@H](O)C(=O)O
inactive: CRL-7250 -8.84% | HEK293 3.38% | HaCat [1] | NIH3T3 -2.02% | HACAT [2]

Cc1ncc(CO)c(CO)c1O
inactive: CRL-7250 1.45% | HEK293 4.28% | HaCat [1] | NIH3T3 -3.24% | HACAT [2]

Oc1ccccc1
inactive: CRL-7250 -1.94% | HEK293 -1.05% | HaCat [1] | NIH3T3 3.74% | HACAT [2]

O=C(CCCl)NCc1ccccc1
inactive: CRL-7250 -8.2% | HEK293 -4.62% | HaCat [1] | NIH3T3 | HACAT [2]

CC(=O)Nc1ccc(S(=O)(=O)Nc2cc(C)on2)cc1
inactive: CRL-7250 -2.31% | HEK293 4.22% | HaCat [1] | NIH3T3 | HACAT [2]

O=C(COCCOCCOCC(=O)Nc1c(I)cc(I)c(C(=O)O)c1I)Nc1c(I)cc(I)c(C(=O)O)c1I
inactive: CRL-7250 | HEK293 0.699% | HaCat [1] | NIH3T3 4.72% | HACAT [2]

N#CC1(c2ccc(F)cc2)CCC(=O)CC1
inactive: CRL-7250 -2.26% | HEK293 -11.6% | HaCat [1] | NIH3T3 | HACAT [2]

O=C(O)CCCC[P+](c1ccccc1)(c1ccccc1)c1ccccc1
inactive: CRL-7250 1.78% | HEK293 | HaCat [1] | NIH3T3 3.89% | HACAT [2]

COc1ccc2cc(C=O)ccc2c1
inactive: CRL-7250 3.03% | HEK293 0.484% | HaCat [1] | NIH3T3 2.35% | HACAT [2]

CCCC(=O)OCOC(=O)C1=C(C)NC(C)=C(C(=O)OC)C1c1cccc(Cl)c1Cl (stereo not given)
inactive: CRL-7250 4.76% | HEK293 0.879% | HaCat [1] | NIH3T3 0.493% | HACAT [2]

COc1cc(OC)nc(O[C@H](C(=O)O)C(OC)(c2ccccc2)c2ccccc2)n1
inactive: CRL-7250 3.73% | HEK293 | HaCat [1] | NIH3T3 | HACAT [2]

Cc1ccc2ccc(Cl)cc2n1
inactive: CRL-7250 | HEK293 | HaCat [1] | NIH3T3 3.19% | HACAT [2]

O=C(O)/C=C(\CC(=O)O)C(=O)O
inactive: CRL-7250 4.3% | HEK293 | HaCat [1] | NIH3T3 | HACAT [2]

COC(=O)/C=C\C(=O)OC
inactive: CRL-7250 -5.33% | HEK293 | HaCat [1] | NIH3T3 | HACAT [2]

CN(C)CCN1CCN(c2cccc(Cl)c2)C1=O
inactive: CRL-7250 -6.51% | HEK293 | HaCat [1] | NIH3T3 | HACAT [2]

Cc1ccc(-c2ccccc2C#N)cc1
inactive: CRL-7250 2.16% | HEK293 | HaCat [1] | NIH3T3 3.01% | HACAT [2]

CC(=O)N(c1onc(C)c1C)S(=O)(=O)c1ccc(N)cc1
inactive: CRL-7250 -16.4% | HEK293 4.9% | HaCat [1] | NIH3T3 -5.11% | HACAT [2]

CC1(C)OC(=O)Nc2ccc(Br)cc21
inactive: CRL-7250 | HEK293 | HaCat [1] | NIH3T3 3.48% | HACAT [2]

CCCCC(CC)CNC(=O)CC(C)OC(=O)CCC(=O)O (stereo not given)
inactive: CRL-7250 -4.08% | HEK293 1.54% | HaCat [1] | NIH3T3 -1.58% | HACAT [2]

COC(=O)c1cc(Cl)ccc1OC
inactive: CRL-7250 -7.71% | HEK293 | HaCat [1] | NIH3T3 | HACAT [2]

C/C(=N/NC(=O)c1ccncc1)C(=O)O
inactive: CRL-7250 0.746% | HEK293 2.14% | HaCat [1] | NIH3T3 0.247% | HACAT [2]

NS(=O)(=O)c1cc(C(=O)NN2C[C@H]3[C@H]4CCC(C4)[C@H]3C2)ccc1Cl
inactive: CRL-7250 | HEK293 4.38% | HaCat [1] | NIH3T3 | HACAT [2]

O=C1CC2(CCCC2)CC(=O)N1
inactive: CRL-7250 -7.34% | HEK293 4.63% | HaCat [1] | NIH3T3 | HACAT [2]

CNC(=O)c1c(I)c(NC(C)=O)c(I)c(C(=O)O)c1I
inactive: CRL-7250 -1.99% | HEK293 -7.17% | HaCat [1] | NIH3T3 0.318% | HACAT [2]

CN1N=C(C(N)=O)CCC1=O
inactive: CRL-7250 | HEK293 | HaCat [1] | NIH3T3 | HACAT [2]

Cc1onc(-c2ccccc2)c1C(=O)Cl
inactive: CRL-7250 -2.71% | HEK293 0.397% | HaCat [1] | NIH3T3 4.1% | HACAT [2]

CCOC(=O)C(=O)CCc1ccccc1
inactive: CRL-7250 -13.2% | HEK293 4.19% | HaCat [1] | NIH3T3 -3.41% | HACAT [2]

CC(C)C(=O)Nc1cccc(C(F)(F)F)c1
inactive: CRL-7250 3.59% | HEK293 3.73% | HaCat [1] | NIH3T3 2.63% | HACAT [2]

O=C1CC(c2ccc(Cl)cc2)CC(=O)N1
inactive: CRL-7250 | HEK293 | HaCat [1] | NIH3T3 -1.3% | HACAT [2]
